Experiments:
[1] = target: Ribosomal protein S6 kinase alpha-6 (Homo sapiens) (UniProt Q9UK32); conditions: at 1 µM;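 further: each value is a mean inhibition of RSK4 from a GSK PKIS panel screen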
[2] = target: T1, Serine/threonine-protein kinase Sgk1 (Homo sapiens) (UniProt O00141); conditions: at 0.1 µM
T1 sequence (whole entry): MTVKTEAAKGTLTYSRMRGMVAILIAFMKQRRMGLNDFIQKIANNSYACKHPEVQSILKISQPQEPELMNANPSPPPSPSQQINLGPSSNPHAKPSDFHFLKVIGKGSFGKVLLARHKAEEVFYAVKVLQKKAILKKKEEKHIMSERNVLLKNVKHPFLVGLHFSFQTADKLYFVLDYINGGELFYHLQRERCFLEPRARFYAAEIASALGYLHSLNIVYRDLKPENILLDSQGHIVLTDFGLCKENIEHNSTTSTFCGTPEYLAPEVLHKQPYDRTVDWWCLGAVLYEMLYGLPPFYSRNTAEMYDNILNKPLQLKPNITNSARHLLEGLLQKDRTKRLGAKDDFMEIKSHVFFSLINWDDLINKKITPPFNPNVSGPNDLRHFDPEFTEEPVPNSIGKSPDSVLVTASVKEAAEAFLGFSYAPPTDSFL

[3] = target: T1, Serine/threonine-protein kinase Sgk1 (Homo sapiens); conditions: at 1 µM
[4] = target: T2, Serine/threonine-protein kinase Sgk2 (Homo sapiens) (UniProt Q9HBY8); conditions: at 0.1 µM
T2 sequence (whole entry): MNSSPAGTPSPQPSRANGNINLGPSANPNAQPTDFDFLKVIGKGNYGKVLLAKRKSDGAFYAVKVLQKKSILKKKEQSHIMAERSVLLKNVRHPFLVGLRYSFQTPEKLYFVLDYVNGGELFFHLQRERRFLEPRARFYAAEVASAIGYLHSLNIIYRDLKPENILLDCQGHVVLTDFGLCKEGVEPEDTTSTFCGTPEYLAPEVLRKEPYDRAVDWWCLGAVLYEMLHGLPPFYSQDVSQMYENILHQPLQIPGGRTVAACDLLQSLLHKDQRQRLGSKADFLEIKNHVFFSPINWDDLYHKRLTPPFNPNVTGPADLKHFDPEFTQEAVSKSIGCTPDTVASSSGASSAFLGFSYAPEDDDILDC

[5] = target: T2, Serine/threonine-protein kinase Sgk2 (Homo sapiens); conditions: at 1 µM
[6] = target: T3, Serine/threonine-protein kinase Sgk3 (Homo sapiens) (UniProt Q96BR1); conditions: at 0.1 µM
T3 sequence (whole entry): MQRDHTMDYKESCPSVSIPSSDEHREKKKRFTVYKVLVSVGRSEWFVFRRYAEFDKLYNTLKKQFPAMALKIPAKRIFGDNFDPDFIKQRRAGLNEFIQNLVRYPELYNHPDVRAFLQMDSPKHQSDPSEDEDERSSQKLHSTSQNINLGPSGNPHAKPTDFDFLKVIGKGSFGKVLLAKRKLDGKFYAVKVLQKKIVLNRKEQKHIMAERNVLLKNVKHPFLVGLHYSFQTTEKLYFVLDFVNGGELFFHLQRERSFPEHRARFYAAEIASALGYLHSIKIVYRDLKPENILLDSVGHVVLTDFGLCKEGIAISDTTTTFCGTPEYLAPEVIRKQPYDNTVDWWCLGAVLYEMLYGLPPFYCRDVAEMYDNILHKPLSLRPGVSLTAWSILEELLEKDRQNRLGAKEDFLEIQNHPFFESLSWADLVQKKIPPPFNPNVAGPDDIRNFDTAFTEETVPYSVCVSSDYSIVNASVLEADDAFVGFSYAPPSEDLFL

[7] = target: T3, Serine/threonine-protein kinase Sgk3 (Homo sapiens); conditions: at 1 µM
[8] = target: 5'-AMP-activated protein kinase catalytic subunit alpha-1 (Homo sapiens) (UniProt Q13131); conditions: at 0.1 µM
[9] = target: 5'-AMP-activated protein kinase catalytic subunit alpha-1 (Homo sapiens) (UniProt Q13131); conditions: at 1 µM
[10] = target: 5'-AMP-activated protein kinase catalytic subunit alpha-2 (Homo sapiens) (UniProt P54646); conditions: at 0.1 µM
[11] = target: 5'-AMP-activated protein kinase catalytic subunit alpha-2 (Homo sapiens) (UniProt P54646); conditions: at 1 µM
[12] = target: T4, NUAK family SNF1-like kinase 1 (Homo sapiens) (UniProt O60285); conditions: at 0.1 µM
T4 sequence (whole entry): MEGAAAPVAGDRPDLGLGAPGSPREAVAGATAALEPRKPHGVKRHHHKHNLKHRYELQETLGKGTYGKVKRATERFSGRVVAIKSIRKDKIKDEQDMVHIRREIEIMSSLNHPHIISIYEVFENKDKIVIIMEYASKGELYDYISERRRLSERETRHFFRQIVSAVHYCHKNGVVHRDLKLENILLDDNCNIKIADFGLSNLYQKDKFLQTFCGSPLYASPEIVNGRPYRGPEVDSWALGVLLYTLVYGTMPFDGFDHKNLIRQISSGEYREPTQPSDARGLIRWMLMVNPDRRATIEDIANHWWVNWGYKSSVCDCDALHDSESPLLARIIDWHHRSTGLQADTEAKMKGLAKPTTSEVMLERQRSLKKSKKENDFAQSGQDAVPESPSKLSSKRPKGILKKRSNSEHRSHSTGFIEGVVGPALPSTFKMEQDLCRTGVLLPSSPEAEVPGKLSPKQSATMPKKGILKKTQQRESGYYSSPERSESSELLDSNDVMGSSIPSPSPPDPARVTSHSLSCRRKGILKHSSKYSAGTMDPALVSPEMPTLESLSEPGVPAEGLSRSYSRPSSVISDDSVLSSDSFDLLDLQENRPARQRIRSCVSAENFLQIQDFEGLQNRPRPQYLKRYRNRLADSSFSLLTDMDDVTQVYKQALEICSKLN

[13] = target: T4, NUAK family SNF1-like kinase 1 (Homo sapiens); conditions: at 1 µM
[14] = target: T5, Serine/threonine-protein kinase BRSK1 (Homo sapiens) (UniProt Q8TDC3); conditions: at 0.1 µM
T5 sequence (whole entry): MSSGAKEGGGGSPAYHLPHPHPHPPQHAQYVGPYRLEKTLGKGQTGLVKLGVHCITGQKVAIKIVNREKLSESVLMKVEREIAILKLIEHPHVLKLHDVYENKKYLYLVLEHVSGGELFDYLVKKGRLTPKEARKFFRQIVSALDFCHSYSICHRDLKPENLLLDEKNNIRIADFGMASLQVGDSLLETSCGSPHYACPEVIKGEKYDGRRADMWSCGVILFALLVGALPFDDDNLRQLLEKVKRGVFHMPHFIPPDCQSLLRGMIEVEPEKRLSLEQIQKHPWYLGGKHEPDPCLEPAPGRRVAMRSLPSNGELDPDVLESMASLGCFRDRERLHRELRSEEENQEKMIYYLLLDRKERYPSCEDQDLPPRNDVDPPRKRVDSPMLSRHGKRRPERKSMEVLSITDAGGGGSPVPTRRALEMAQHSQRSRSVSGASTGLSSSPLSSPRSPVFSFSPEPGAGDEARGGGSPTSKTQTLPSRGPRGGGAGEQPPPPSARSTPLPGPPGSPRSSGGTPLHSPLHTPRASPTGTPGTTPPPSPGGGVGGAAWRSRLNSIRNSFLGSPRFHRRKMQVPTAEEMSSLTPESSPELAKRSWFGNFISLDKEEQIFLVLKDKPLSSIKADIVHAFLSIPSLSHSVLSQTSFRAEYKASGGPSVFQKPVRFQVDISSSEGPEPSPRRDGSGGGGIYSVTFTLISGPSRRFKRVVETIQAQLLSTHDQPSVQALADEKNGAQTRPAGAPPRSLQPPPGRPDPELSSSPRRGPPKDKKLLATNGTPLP

[15] = target: T5, Serine/threonine-protein kinase BRSK1 (Homo sapiens); conditions: at 1 µM
[16] = target: T6, Serine/threonine-protein kinase BRSK2 (Homo sapiens) (UniProt Q8IWQ3); conditions: at 0.1 µM
T6 sequence (whole entry): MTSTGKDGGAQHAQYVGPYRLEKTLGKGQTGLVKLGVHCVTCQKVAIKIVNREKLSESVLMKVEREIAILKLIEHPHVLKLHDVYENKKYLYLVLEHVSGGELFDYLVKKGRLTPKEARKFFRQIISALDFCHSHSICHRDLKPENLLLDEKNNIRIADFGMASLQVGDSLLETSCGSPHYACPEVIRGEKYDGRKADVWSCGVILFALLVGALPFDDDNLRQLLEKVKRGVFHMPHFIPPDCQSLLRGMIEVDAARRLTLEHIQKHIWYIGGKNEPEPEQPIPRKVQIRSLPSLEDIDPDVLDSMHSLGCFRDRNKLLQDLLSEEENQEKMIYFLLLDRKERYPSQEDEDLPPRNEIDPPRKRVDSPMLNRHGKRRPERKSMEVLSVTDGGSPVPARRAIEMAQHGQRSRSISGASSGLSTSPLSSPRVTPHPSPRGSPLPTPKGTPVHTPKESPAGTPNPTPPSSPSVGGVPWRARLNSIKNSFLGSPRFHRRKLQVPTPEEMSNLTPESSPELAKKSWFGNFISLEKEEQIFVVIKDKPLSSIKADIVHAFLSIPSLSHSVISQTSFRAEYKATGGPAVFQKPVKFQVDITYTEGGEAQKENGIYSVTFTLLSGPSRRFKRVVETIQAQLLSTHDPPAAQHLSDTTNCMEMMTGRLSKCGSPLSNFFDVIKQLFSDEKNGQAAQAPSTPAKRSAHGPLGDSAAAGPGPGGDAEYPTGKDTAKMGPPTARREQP

[17] = target: T6, Serine/threonine-protein kinase BRSK2 (Homo sapiens); conditions: at 1 µM
[18] = target: Calcium/calmodulin-dependent protein kinase type 1D (Homo sapiens) (UniProt Q8IU85); conditions: at 0.1 µM
[19] = target: Calcium/calmodulin-dependent protein kinase type 1D (Homo sapiens) (UniProt Q8IU85); conditions: at 1 µM
[20] = target: Calcium/calmodulin-dependent protein kinase type II subunit alpha (Homo sapiens) (UniProt Q9UQM7); conditions: at 0.1 µM;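 further: reported values are averages (mean inhibition of CAMK2A)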
Chain of Calcium/calmodulin-dependent protein kinase type II subunit alpha (Homo sapiens) (Q9UQM7 whole entry): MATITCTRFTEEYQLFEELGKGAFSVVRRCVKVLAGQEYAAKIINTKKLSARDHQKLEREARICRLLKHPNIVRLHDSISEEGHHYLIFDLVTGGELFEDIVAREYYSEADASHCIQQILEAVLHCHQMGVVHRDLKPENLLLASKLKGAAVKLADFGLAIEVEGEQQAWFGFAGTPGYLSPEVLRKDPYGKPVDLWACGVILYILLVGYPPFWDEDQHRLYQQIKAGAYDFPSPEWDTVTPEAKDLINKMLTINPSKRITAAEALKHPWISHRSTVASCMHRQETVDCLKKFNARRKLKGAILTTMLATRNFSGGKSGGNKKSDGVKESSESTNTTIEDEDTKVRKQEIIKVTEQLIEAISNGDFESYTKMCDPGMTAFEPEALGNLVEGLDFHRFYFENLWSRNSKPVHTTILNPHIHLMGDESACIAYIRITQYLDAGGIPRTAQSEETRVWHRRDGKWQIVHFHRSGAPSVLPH

Chain of 5'-AMP-activated protein kinase catalytic subunit alpha-2 (Homo sapiens) (P54646 whole entry, looked up): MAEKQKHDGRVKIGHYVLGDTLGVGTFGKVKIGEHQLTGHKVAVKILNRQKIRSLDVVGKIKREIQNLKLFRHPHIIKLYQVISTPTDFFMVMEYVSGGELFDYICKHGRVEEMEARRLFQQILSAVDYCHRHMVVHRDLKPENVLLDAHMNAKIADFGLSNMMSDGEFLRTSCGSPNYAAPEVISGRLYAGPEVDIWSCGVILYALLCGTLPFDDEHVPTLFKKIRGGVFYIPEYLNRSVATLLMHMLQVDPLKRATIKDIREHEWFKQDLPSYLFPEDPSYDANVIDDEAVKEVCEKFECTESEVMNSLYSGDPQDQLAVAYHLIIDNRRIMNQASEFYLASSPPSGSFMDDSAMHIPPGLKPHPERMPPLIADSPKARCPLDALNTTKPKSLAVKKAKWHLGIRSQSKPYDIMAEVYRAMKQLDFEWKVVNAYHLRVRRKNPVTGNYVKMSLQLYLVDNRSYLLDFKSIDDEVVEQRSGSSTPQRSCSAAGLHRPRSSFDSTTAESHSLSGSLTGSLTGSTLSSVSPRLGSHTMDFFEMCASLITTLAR
Chain of Ribosomal protein S6 kinase alpha-6 (Homo sapiens) (Q9UK32 whole entry): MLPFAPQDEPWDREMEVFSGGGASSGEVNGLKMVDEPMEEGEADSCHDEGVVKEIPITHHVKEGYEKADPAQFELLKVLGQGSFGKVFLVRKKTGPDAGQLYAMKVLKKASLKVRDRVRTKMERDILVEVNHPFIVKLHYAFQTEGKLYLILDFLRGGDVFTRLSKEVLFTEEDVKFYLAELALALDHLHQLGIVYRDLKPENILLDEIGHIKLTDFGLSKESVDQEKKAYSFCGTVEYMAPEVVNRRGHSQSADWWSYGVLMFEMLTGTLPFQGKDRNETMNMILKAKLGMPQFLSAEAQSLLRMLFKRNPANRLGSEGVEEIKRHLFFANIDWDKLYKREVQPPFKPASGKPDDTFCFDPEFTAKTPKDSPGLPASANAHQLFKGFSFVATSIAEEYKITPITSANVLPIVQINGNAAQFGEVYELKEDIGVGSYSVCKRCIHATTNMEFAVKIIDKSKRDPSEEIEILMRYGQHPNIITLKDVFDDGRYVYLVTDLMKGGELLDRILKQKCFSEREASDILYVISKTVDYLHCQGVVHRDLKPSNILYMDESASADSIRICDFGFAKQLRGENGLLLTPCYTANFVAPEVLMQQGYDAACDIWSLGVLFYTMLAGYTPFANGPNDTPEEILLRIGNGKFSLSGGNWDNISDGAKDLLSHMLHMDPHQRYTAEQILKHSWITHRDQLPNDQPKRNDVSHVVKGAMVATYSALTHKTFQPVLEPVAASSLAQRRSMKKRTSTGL
Chain of 5'-AMP-activated protein kinase catalytic subunit alpha-1 (Homo sapiens) (Q13131 whole entry, looked up): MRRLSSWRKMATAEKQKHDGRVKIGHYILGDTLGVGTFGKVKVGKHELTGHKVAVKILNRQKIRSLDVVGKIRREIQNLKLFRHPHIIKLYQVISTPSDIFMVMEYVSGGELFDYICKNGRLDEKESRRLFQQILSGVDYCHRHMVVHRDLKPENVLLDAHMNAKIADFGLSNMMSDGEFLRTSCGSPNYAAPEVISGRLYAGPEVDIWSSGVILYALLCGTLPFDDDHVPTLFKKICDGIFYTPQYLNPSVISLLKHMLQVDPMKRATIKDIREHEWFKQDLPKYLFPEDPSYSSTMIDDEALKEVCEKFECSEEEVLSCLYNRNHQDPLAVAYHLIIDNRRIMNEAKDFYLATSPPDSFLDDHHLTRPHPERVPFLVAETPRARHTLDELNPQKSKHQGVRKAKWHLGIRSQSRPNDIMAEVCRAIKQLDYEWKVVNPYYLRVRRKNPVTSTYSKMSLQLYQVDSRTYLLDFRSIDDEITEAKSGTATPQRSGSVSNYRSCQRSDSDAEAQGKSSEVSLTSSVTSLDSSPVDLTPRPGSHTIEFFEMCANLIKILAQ
Chain of Calcium/calmodulin-dependent protein kinase type 1D (Homo sapiens) (Q8IU85 whole entry, looked up): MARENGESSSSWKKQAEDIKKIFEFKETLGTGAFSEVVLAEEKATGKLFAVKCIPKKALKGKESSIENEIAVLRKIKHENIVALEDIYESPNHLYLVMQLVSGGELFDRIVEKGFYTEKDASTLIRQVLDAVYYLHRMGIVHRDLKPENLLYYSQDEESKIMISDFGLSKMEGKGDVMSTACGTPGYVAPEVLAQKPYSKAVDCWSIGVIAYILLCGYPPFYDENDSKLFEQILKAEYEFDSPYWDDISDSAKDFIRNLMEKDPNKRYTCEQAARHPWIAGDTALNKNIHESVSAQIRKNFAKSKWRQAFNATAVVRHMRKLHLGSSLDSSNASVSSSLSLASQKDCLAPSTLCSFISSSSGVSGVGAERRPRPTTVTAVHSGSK

SMILES | inhibition [1] | inhibition [2] | inhibition [3] | inhibition [4] | inhibition [5] | inhibition [6] | inhibition [7] | inhibition [8] | inhibition [9] | inhibition [10] | inhibition [11] | inhibition [12] | inhibition [13] | inhibition [14] | inhibition [15] | inhibition [16] | inhibition [17] | inhibition [18] | inhibition [19] | inhibition [20]
CNC(=O)c1cncc(/C=C/c2ccccc2Cl)c1 | 0.65% | 0.52% | 3.45% | 3.22% | 1.73% | 2.89% | 3.36% | 1.03% | 2.25% | -2.07% | -0.38% | 4.61% | 4.26% | 0.56% | 8.62% | 0.31% | 8.91% | 0.88% | -1.08% | 1.53%
COc1cc(N2CCN(C(C)C)CC2)ccc1Nc1nc(Nc2ccc(F)cc2C(N)=O)c2cc[nH]c2n1 | 54.8% | -0.27% | 1.48% | 3.52% | -3.53% | 0.95% | 0.42% | 6.33% | 33.5% | 6.34% | 13.2% | 66.6% | 85% | 2.21% | -0.11% | 0.22% | 1.71% | 10.9% | 52.8% | 9.8%
COc1cccc(-n2ncc3c(N/N=C/c4ccc(F)cc4)ncnc32)c1 | 1.84% | 4.27% | 5.6% | 2.15% | 0.76% | 4.84% | 3.63% | 3.38% | 5.57% | -0.09% | 3.2% | 6.48% | 16.9% | 1.24% | 12.1% | 5.29% | 17.8% | -0.29% | 1.05% | 3.15%
CNC(=O)c1cc(-c2ccc(F)cc2)cc(-c2ccc(S(=O)(=O)N3CCCC3)cc2)c1N | 1.28% | 2.26% | 1.89% | 2.87% | 0.33% | 2.62% | 3.57% | 1.77% | 2.03% | 6.28% | 2.93% | 1.2% | 1.2% | 1.39% | -2.02% | 0.91% | 2.02% | -0.49% | 1.09% | 0.94%
COC(=O)c1sc(-n2cnc3cc(OC)c(OC)cc32)cc1OCc1ccccc1C(F)(F)F | 1.66% | 2.5% | 4.04% | 1.44% | 1.94% | 2.58% | 1.46% | 3.84% | 8.18% | -0.41% | 5.51% | 18.4% | 47.1% | 0.92% | 2.12% | 2.43% | 4.63% | 0.66% | 2.52% | 5.18%
